# Tau FP inhib = qHTS for Inhibitors of Tau Fibril Formation, Fluorescence Polarization. Microtubule-associated protein tau (Homo sapiens), P10636. K18 P301L tau heparin fibrillization, Alexa594 FP, 6 h. Potency, µM (highest dose often 57.7 µM), for inactives: top-dose activity, negative = inhibition, usual class: inhibitors. 0.39% of 280,000 active; also: potency is read from the fitted curve at half-maximal effect; nearly all actives have a fitted effect of over 55% in size
# Target sequence (P10636 561-689 P618L limits assumed): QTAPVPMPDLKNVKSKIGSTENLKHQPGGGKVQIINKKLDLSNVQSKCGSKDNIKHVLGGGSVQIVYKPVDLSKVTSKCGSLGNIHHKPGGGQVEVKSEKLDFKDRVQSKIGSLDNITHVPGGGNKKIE
#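 Quantitative HTS format: compounds meet 15 uM recombinant K18 P301L tau and Alexa 594-tau tracer in 100 mM sodium acetate pH 7; 20 uM heparin triggers fibrillization at 37 C over 6 hr; FP gives the signal.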
# TRb-SRC2 inh = qHTS for Inhibitors of the Interaction of Thyroid Hormone Receptor and Steroid Receptor Coregulator 2; TRbeta-SRC2 peptide binding, fluorescence polarization; receptor liganded with 1 µM T3; Potency, µM (top dose mostly 106 µM), for the others: top-dose activity change, negative = inhibition, usual class: inhibitors; 0.065% of 280,000 active; AID 1469, 2008;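 also: potency is read from the fitted curve at half-maximal effect; plate controls were bound peptide for no effect and peptide without receptor for full effect; nearly all actives have a fitted effect of over 50% in size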
# Target sequence (P10828 whole entry, looked up): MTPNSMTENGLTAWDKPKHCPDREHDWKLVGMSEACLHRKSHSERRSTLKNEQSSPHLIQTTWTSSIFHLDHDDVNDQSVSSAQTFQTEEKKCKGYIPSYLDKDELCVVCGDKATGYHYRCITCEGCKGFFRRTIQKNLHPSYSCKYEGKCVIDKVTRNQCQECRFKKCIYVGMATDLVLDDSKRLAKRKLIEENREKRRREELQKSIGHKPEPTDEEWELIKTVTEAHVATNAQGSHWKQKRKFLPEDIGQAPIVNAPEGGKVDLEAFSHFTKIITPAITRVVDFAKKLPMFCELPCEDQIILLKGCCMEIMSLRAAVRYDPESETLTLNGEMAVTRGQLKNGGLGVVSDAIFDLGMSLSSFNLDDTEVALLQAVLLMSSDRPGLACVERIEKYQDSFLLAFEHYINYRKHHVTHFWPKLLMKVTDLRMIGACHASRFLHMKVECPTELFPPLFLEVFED
#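 Fluorescence polarization of 20 nM Texas Red SRC2 peptide with 0.6 uM human TRb ligand-binding domain, in Tris buffer with 1uM T3 and 5% DMSO. Incubated 5 hr ambient; normalized to unbound and bound controls.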
# TR SRC2 fluor cs = Total Fluorescence Counterscreen for Inhibitors of the Interaction of Thyroid Hormone Receptor and Steroid Receptor Coregulator 2. TRb/SRC2 Texas Red total fluorescence interference. Potency, µM (doses to about 106 µM), inactives show at the top dose fluorescence change, negative = quenching. 0.29% of 280,000 active. AID 1479, 2009; active = well fitted curve in either direction with a large enough effect; inconclusive = small, poorly fitted or top-dose-only effect; also: potency is read from the fitted curve at half-maximal effect
#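 Human TRb ligand-binding domain at 0.6 uM with 20 nM Texas Red SRC2 peptide in Tris buffer containing 1 uM T3 and 5% DMSO, incubated with compound 5 h at ambient temperature. Total fluorescence (555/632 nm) calculated as parallel + 2 × perpendicular.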
# PNC inhibitor = High Content Assay for Compounds that inhibit the Assembly of the Perinucleolar Compartment; PC3M PTB-GFP, PNC prevalence imaging, 16 h; stronger effect = lower value; activity change (PNC), negative = inhibition, % at 10 µM; 3.1% of 140,000 active;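 active = readout at or below -70, meaning at least 70% loss of cells showing the perinucleolar compartment, a nuclear body marking cancer cells; inconclusive = readout between -30 and a set limit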;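 also: plate controls were DMSO wells for no effect and camptothecin positive control wells for full effect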
#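 Read-out is percentage of cells bearing a perinucleolar compartment, from automated 20x imaging of fixed, Hoechst-stained PC3M PTB-GFP cells. Cells were seeded 4 h, then exposed 16 h to compound (23 nl of library stock) in duplicate plates.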
# Tau fibril ThT = qHTS for Inhibitors of Tau Fibril Formation, Thioflavin T Binding. AID 1460, 2008. recombinant tau K18 P301L, heparin-induced fibrillization, ThT fluorescence. Potency, µM (top dose mostly 57.4 µM), for the others: top-dose activity, negative = inhibition, actives largely listed as inhibitors. 2.1% of 270,000 active. Microtubule-associated protein tau (Homo sapiens), P10636; also: potency is read from the fitted curve at half-maximal effect; nearly all actives have a fitted effect of over 55% in size
#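 Heparin-induced fibrillization of the P301L-mutant K18 repeat-domain fragment of human tau was followed by ThT binding in quantitative high-throughput format.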
# Tau fluor cs = Counterscreen qHTS for Inhibitors of Tau Fibril Formation, Fluorescence Polarization; tau K18 P301L (four-repeat tau fragment) Alexa594 fluorescence, heparin fibrillization; 0.93% of 280,000 active; AID 1463, 2008; Potency, µM (titrated, usually from 57.7 µM), without a hit: at the highest dose activity change, negative = decrease; also: potency is read from the fitted curve at half-maximal effect; nearly all actives have a fitted effect of over 55% in size
#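 Human K18 P301L tau (15 uM unlabeled plus 0.24 uM Alexa 594-labeled, final) in 100 mM sodium acetate pH 7 was mixed with compound and 20 uM heparin and incubated 6 hr at 37 C.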
# * marks the source's active call; other numbers are inactive results; ? = inconclusive; / = not tested or not shown; [ ] = remark or other dose. Rows were chosen to be rich in hits. Some 4.6% of all compounds tested hit in one or more screens of this group. Unless noted, calls follow the shape of the dose curve; as a rule, active = well fitted curve in the direction sought with a large enough effect; inconclusive = small, poorly fitted or top-dose-only effect, or another doubt; inactive = no such curve, though single readings can be large; an effect the other way counts as inactive or inconclusive. Unless noted, % is scaled to controls: 0 for no effect and ±100 for the full control effect.
SMILES,Tau FP inhib,TRb-SRC2 inh,TR SRC2 fluor cs,PNC inhibitor,Tau fibril ThT,Tau fluor cs
O=C(O)COc1ccc(/C=N/n2c(COc3ccccc3)nc3ccccc3c2=O)cc1,7%,-2%,-2%,-115*,1%,-1%
COc1cc(C2NC(=O)N(C)C3=C2C(=O)CCC3)cc(OC)c1OC (stereo not drawn),1%,0%,-6%,10,-2%,-3%
Clc1ccc(-c2nnc(Sc3nc4ccccc4o3)c3ccccc23)cc1,-5%,-23%,-1%,100,?,-16%
O=c1c2cc(Br)ccc2nc(-c2ccc([N+](=O)[O-])cc2)n1O,0%,-7%,-6%,/,?,-7%
CCc1[nH]nc2c1C1(CCOC1C)C(C#N)=C(N)O2 (stereo not drawn),1%,1%,-4%,26,2%,3%
COC(=O)[C@@H]1C[C@H]2CC[C@H](O)C[C@H]2N1Cc1ccc(C(C)(C)C)cc1,6%,6%,0%,/,-16%,-19%
COc1ccc(-c2csc(Nc3cccnc3)n2)cc1,?,1%,-1%,-24,?,?
Cc1ccc(S(=O)(=O)Oc2ccc(/C=C(/NC(=O)c3ccccc3)C(=O)Nc3ccccc3)cc2)cc1,-6%,-1%,-2%,27,7%,3%
O=S1(=O)N=C(Nc2ccc(N3CCOCC3)cc2)c2ccccc21,?,-1%,-2%,6,?,-9%
COc1cc(/C=N/N=C2/C(=O)Nc3ccccc32)cc(OC)c1O,?,0%[53 µM],-6%[53 µM],10,11µM*,?
CN1CCN(c2cc3c(c4c2[nH]c2ccccc24)C(=O)CC(C)(C)C3)CC1,?,-8%,-5%,-25,?,14µM*[quencher]
Cc1ccc(CN(Cc2ccco2)C(=O)COc2ccc(Cl)cc2)o1,-2%,-7%,-2%,/,-7%,-2%
O=[N+]([O-])c1cc(C(F)(F)F)cc([N+](=O)[O-])c1NCCNC(=S)Nc1ccc(Cl)c(Cl)c1,?,5%,-2%,/,?,5.6µM*[quencher]
Cc1ccc2[nH]c3c(c2c1)CCCC3C(N)=O (stereo not drawn),9%,6%,-3%,-25,-10%,-12%
O=C(Nc1nnc(C2CCCO2)s1)c1cccs1 (stereo not drawn),4%,8%,1%,?,2%,-1%
O=C(O[C@@H]1Cc2c(O)cc(O)cc2OC1c1ccc(O)c(O)c1)c1cc(O)c(O)c(O)c1 (stereo partly drawn),?,5%,-8%,/,16µM*,13µM*[quencher]
COc1ccc(-n2ncc3c(SCC(=O)N4CCN(c5ccccc5OC)CC4)ncnc32)cc1,1%,-12%,-3%,-119*,-16%,-5%
COc1ccc(C2CC(=O)c3cc(-c4nc(-c5cccc([N+](=O)[O-])c5)cs4)c(=O)n(-c4ccccc4C)c3C2)cc1 (stereo not drawn),1%,-16%[53 µM],89µM*[quencher],/,-11%,-26%
O=C(CN1C(=O)c2ccccc2S1(=O)=O)NCc1ccccc1Cl,5%,-1%,0%,-119*,-11%,-7%
CCOC(=O)N1CCN(c2cc(C)nc3nc(C)nn23)CC1,0%,2%,-7%,?,-2%,-2%
C=CCNc1cc(C)oc(=O)c1C(=O)CCC,-4%,-20%,0%,14,-7%,-12%
Cc1cc2c(cc1C)CSC(c1ccc3ccccc3c1O)SC2,-2%,3%,-3%,-12,-18%,?
CCN1/C(=C\C=C(C(C)=O)C(C)=O)Sc2ccccc21,10%,-5%,-2%,/,?,-7%
CCOC(=O)C1=C(C)n2c(s/c(=C3\C(=O)Nc4ccccc43)c2=O)=NC1c1ccc(OC)cc1 (stereo not drawn),?,-1%,-2%,0,16µM*,?
Cc1ccc(S(=O)(=O)c2c(N)n(/N=C/c3ccco3)c3nc4ccccc4nc23)cc1C,?,-5%,-2%,-16,16µM*,?
SMILES,Tau FP inhib,TRb-SRC2 inh,TR SRC2 fluor cs,PNC inhibitor,Tau fibril ThT,Tau fluor cs
CCOc1c(OC(C)=O)ccc(/C=C/c2ccc3cccc(OC(C)=O)c3n2)c1[N+](=O)[O-],?,1%,-9%,-2,6.3µM*,8.9µM*[quencher]
CC1Cc2ccccc2N1S(=O)(=O)c1nnc(NC(=O)c2ccccc2Br)s1 (stereo not drawn),-3%,-3%,4%,/,13µM*,?
O=C1OCCN1C(=O)[C@H]1[C@H](c2ccc(Cl)cc2)C(c2cccc(Cl)c2)=NN1c1ccccc1,-12%,2%,-2%,-6,-11%,?
CN1CCN(C2CC(=O)N(c3ccc4c(c3)OCCO4)C2=O)CC1 (stereo not drawn),12%,0%,-2%,23,-7%,-8%
O=C(Nc1ccc(N2CCOCC2)nc1)c1ccc(F)cc1,8%,3%,-7%,?,-3%,1%
COc1cccc(C=Nc2cc(C)cc(C)c2)c1O,-5%,-1%,0%,?,?,5%
O=C(N/N=C/C(Cl)=C/c1ccccc1)c1ccncc1,0%,-8%,0%,/,-15%,-11%
O=C(NNc1ccccc1Br)C(O)(c1cccc(C(F)(F)F)c1)c1cccc(C(F)(F)F)c1,?,-4%,-1%,?,1%,?
CCn1c(CNC(=O)C23CC4CC(CC(C4)C2)C3)nnc1SCC(=O)Nc1ccc(F)cc1,-6%,3%,-2%,/,0%,-22%
CCC(c1nnnn1Cc1cccs1)N1CCN(c2nc3ccccc3s2)CC1 (stereo not drawn),2%,3%,1%,?,-16%,-16%
COc1ccc(CCNc2oc(-c3ccc(C)cc3)nc2C#N)cc1OC,5%,-17%,2%,-108*,?,-26%
CCOC(=O)/C(C#N)=C1\C=CN(C)C(C)=N1,2%,-5%,-4%,-100*,-4%,2%
Nc1cccc2c1C(=O)N(C(=O)/C=C/c1cccc(F)c1)C2=O,?,3%,-2%,/,14µM*,-16%
c1ccc(-c2cnn3nnnc3n2)cc1,2%,-1%,-3%,-11,-3%,-5%
CCOC(=O)Cn1c(-c2nonc2NC(=O)c2ccccc2F)nc2ccccc21,-6%,-12%,1%,-108*,-19%,?
O=[N+]([O-])c1ccccc1N/N=C/c1c[nH]c2ccccc12,-15%,3%,-8%,97,3.2µM*,3.5µM*[quencher]
